From the supplement of paper PMC12067093, “Discovery and optimisation of a covalent ligand for TRIM25 and its application to targeted protein ubiquitination” (Chemical Science, 2025)
Targets with the largest changes are over-represented here; the source holds about 21,000 in all.

Each target was assayed with Cc1cc(ccc1-c1ccccc1)C(=O)N1CCCN(CC1)C(=O)CCl [compound 10] (assay: probe-labelled cysteine peptide fold change vs DMSO (competition) (log2 fold change); higher = less target engagement (more negative = stronger competition)). Conditions: 10 µM; THP-1; incubation time: 4 h.
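Note: competitive profiling in live THP-1 cells: cysteine peptides tagged with an iodoacetamide desthiobiotin (IA-DTB) probe, intensity after compound treatment relative to DMSO-treated cells.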

Sequence of UniProt Q14155 (Q14155 whole entry, looked up): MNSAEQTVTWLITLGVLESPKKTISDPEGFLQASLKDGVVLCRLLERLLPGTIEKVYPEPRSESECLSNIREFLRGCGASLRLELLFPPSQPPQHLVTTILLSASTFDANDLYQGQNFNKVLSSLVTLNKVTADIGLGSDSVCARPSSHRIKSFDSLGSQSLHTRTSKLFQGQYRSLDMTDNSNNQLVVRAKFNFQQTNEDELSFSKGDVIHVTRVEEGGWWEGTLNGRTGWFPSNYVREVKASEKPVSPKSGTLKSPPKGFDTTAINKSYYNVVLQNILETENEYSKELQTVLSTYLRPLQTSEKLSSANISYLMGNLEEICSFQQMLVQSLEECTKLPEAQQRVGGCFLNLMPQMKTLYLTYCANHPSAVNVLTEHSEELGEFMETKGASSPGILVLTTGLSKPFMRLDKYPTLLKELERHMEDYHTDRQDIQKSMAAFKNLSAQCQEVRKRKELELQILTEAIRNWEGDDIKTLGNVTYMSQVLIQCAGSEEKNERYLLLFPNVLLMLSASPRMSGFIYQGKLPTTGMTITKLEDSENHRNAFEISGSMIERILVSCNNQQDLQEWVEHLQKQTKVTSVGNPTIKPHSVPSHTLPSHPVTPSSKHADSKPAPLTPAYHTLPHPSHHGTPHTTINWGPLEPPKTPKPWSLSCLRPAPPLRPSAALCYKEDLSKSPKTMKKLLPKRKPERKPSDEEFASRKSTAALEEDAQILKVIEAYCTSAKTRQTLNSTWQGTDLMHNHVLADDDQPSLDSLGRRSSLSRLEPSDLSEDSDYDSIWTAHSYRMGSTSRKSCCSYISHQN
Sequence of UniProt P38606 (P38606 whole entry, looked up): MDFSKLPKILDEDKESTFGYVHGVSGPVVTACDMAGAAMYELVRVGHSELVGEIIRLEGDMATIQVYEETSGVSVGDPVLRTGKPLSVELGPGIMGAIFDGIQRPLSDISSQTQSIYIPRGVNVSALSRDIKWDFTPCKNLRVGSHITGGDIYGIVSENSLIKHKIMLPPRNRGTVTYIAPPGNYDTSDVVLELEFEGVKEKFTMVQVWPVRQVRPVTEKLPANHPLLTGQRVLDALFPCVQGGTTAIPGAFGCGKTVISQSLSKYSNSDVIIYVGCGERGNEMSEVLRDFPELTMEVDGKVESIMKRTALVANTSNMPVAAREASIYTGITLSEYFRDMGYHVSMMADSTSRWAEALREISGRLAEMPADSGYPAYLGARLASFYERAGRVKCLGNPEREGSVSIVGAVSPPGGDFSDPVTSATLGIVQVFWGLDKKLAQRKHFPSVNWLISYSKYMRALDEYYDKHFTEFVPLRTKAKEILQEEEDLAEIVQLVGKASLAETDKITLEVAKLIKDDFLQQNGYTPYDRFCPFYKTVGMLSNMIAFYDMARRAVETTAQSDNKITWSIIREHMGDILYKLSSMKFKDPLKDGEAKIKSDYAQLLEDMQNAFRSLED
Sequence of UniProt Q92619 (Q92619 whole entry, looked up): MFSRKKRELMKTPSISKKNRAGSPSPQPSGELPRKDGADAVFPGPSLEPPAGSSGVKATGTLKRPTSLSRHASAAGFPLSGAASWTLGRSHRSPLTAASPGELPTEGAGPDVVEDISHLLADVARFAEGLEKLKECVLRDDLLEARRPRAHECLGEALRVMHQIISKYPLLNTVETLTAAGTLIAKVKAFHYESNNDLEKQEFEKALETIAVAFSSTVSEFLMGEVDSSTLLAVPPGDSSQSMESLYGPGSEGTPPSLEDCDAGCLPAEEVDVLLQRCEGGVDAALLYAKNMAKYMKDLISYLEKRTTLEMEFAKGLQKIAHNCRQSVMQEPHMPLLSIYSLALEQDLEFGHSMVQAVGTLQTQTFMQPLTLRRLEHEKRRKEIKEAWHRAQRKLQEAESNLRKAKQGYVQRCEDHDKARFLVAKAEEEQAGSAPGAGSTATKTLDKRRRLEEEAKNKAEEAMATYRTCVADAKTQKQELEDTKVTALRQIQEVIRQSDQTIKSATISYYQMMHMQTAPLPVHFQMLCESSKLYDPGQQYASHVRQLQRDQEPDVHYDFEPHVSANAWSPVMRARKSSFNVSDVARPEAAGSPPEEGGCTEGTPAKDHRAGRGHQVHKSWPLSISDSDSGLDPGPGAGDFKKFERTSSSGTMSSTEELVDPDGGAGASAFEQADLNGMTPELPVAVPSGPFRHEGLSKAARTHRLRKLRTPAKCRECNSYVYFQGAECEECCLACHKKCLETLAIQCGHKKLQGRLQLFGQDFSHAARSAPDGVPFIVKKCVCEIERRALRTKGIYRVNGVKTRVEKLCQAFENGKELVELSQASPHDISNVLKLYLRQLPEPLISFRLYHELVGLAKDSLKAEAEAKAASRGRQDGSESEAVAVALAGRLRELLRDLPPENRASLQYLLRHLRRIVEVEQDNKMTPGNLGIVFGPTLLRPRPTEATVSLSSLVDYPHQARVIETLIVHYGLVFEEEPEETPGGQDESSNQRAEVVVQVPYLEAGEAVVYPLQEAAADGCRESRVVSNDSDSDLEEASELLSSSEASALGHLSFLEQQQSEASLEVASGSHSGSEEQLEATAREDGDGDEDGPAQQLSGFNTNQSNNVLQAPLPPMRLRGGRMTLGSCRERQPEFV
Sequence of UniProt O95573 (O95573 whole entry, looked up): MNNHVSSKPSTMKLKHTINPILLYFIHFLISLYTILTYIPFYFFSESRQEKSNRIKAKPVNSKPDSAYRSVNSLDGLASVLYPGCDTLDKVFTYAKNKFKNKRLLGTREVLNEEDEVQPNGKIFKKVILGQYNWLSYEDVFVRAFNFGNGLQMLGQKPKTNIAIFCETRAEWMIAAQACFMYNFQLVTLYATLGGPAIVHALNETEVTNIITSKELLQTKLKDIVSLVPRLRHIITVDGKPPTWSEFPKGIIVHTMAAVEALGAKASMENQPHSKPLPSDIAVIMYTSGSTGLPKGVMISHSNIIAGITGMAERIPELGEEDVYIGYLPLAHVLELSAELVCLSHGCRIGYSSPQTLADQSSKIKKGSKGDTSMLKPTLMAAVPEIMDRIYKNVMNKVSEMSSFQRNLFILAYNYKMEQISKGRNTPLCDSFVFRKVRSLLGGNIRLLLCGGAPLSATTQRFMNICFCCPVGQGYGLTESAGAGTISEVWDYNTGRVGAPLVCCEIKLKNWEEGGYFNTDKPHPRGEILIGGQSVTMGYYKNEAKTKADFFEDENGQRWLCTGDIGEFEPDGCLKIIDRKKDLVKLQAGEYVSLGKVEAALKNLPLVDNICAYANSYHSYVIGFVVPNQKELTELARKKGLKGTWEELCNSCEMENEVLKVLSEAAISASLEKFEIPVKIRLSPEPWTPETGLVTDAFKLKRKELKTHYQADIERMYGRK
Sequence of UniProt P54886 (P54886 whole entry, looked up): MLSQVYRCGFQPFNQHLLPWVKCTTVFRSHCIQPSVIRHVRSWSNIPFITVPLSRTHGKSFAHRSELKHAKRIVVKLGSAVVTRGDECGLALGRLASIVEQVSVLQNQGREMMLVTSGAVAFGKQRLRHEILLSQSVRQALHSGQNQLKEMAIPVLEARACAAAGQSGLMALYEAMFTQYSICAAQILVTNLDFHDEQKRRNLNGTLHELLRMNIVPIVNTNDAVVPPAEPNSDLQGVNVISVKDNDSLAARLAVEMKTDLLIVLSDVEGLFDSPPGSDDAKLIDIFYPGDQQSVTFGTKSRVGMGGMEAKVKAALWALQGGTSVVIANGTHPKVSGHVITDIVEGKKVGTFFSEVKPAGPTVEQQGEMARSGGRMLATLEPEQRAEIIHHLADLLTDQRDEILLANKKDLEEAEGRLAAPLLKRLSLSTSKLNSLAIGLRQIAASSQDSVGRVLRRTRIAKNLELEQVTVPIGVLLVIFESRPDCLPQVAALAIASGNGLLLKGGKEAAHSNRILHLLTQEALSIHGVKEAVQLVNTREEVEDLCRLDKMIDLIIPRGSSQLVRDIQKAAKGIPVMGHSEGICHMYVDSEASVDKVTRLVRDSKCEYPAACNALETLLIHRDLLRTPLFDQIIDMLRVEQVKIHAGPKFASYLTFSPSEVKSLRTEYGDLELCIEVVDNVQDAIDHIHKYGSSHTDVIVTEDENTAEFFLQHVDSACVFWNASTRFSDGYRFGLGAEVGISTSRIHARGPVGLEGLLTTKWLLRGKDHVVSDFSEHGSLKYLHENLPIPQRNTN
Sequence of UniProt Q13443 (Q13443 whole entry, looked up): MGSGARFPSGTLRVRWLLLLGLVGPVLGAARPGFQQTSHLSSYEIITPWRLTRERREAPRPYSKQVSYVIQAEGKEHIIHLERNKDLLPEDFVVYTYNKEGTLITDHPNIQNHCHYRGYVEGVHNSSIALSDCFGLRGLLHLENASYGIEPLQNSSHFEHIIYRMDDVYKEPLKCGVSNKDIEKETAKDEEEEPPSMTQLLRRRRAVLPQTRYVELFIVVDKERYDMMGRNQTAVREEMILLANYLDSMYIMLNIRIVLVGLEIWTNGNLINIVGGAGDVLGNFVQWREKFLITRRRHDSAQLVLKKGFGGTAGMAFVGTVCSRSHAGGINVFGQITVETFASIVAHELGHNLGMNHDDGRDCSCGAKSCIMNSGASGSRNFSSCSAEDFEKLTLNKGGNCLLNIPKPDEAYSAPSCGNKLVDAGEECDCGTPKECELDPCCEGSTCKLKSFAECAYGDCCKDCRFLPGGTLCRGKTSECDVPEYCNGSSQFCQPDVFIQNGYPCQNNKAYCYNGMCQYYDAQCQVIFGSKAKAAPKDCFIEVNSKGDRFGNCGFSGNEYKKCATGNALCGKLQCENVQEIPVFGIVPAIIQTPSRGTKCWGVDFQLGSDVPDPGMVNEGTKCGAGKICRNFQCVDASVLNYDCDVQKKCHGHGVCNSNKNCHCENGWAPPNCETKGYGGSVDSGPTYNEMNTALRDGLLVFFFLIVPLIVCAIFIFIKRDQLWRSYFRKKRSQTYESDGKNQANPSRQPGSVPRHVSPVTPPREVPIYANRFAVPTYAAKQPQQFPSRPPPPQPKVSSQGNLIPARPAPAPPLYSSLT

Row | Target | probe-labelled cysteine peptide fold change
1 | ATN1_P54259_851_APVECPSLGPVPHRPPFEPGSAVATVPPYLGPDTPALR (UniProt P54259) | -0.143
2 | ATIC_P31939_101_VVACNLYPFVK (UniProt P31939) | 0.119
3 | ATP2B4_P23634_632_TVIEPMACDGLR (UniProt P23634) | -0.0204
4 | ACSL4_O60488_221_TALLDISCVK (UniProt O60488) | 0.177
5 | ATRX_P46100_1242_IKPVTENLVLSSHTGFCQSSGDEALSK (UniProt P46100) | -0.15
6 | ATM_Q13315_2770_SGVLEWCTGTVPIGEFLVNNEDGAHKR (UniProt Q13315) | 0.0886
7 | AIG1_Q9NVV5_6_MALVPCQVLR (UniProt Q9NVV5) | -0.836
8 | ARHGEF7_Q14155_490_TLGNVTYMSQVLIQCAGSEEK (UniProt Q14155) | -0.204
9 | ARHGAP45_Q92619_809_LCQAFENGK (UniProt Q92619) | 0.077
10 | AFG3L2_Q9Y4W6_313_DVAGCEEAKLEIMEFVNFLK (UniProt Q9Y4W6) | -0.324
11 | ALDH18A1_P54886_674_SLRTEYGDLELCIEVVDNVQDAIDHIHK (UniProt P54886) | 0.115
12 | AIDA_Q96BJ3_69_IATCLELR (UniProt Q96BJ3) | -0.123
13 | ANKFY1_Q9P2R3_389_TPLHVSIMAGNEYVFSQLLQCK (UniProt Q9P2R3) | 0.123
14 | ALAD_P13716_75_CVLIFGVPSR (UniProt P13716) | 0.166
15 | ATP13A1_Q9HD20_410_ATTGLKPVDSGCVAYVLR (UniProt Q9HD20) | 0.133
16 | ALDOA_P04075_339_RALANSLACQGK (UniProt P04075) | -0.187

Row | Target | probe-labelled cysteine peptide fold change
17 | ATIC_P31939_575_VVIEACDELGIILAHTNLR (UniProt P31939) | 0.103
18 | ALKBH3_Q96Q83_201_CPIIASLSFGATR (UniProt Q96Q83) | 0.189
19 | AKR1B1_P15121_299+304_VCALLSCTSHK (UniProt P15121) | -0.497
20 | ALCAM_Q13740_270_CLGNGNPPPEEFLFYLPGQPEGIR (UniProt Q13740) | -0.0239
21 | ARRB2_P32121_126_KLGQHAHPFFFTIPQNLPCSVTLQPGPEDTGK (UniProt P32121) | -0.12
22 | AKR1B1_P15121_299_VCALLSCTSHK (UniProt P15121) | -0.208
23 | ACSL3_O95573_85_SVNSLDGLASVLYPGCDTLDK (UniProt O95573) | 0.0339
24 | ANLN_Q9NQW6_978_CQVNSSVEER (UniProt Q9NQW6) | 0.153
25 | ACOX1_Q15067_392_AFTSWTANTGIEACR (UniProt Q15067) | 0.0592
26 | ACSL4_O60488_420_GYDAPLCNLLLFKK (UniProt O60488) | -0.291
27 | ADAM9_Q13443_539_DCFIEVNSK (UniProt Q13443) | -0.0729
28 | ALG13_Q9NP73_86_ADLVISHAGAGSCLETLEK (UniProt Q9NP73) | -0.211
29 | ALDOA_P04075_178_YASICQQNGIVPIVEPEILPDGDHDLKR (UniProt P04075) | 0.281
30 | ATP6V1A_P38606_138_WDFTPCK (UniProt P38606) | -1.09
31 | ADNP2_Q6IQ32_220_CNANASSQDALMYHILTSDIHR (UniProt Q6IQ32) | 0.0714

Same assay, conditions: 50 µM; THP-1; incubation time: 4 h

Row | Target | probe-labelled cysteine peptide fold change
32 | ATN1_P54259_851_APVECPSLGPVPHRPPFEPGSAVATVPPYLGPDTPALR (UniProt P54259) | -0.422
33 | ATIC_P31939_101_VVACNLYPFVK (UniProt P31939) | 0.0511
34 | ATP2B4_P23634_632_TVIEPMACDGLR (UniProt P23634) | -0.262
35 | ACSL4_O60488_221_TALLDISCVK (UniProt O60488) | 0.0446
36 | ATRX_P46100_1242_IKPVTENLVLSSHTGFCQSSGDEALSK (UniProt P46100) | -0.661
37 | ATM_Q13315_2770_SGVLEWCTGTVPIGEFLVNNEDGAHKR (UniProt Q13315) | -0.152
38 | AIG1_Q9NVV5_6_MALVPCQVLR (UniProt Q9NVV5) | -1.35
39 | ARHGEF7_Q14155_490_TLGNVTYMSQVLIQCAGSEEK (UniProt Q14155) | -1.18
40 | ARHGAP45_Q92619_809_LCQAFENGK (UniProt Q92619) | 0.0355
41 | AFG3L2_Q9Y4W6_313_DVAGCEEAKLEIMEFVNFLK (UniProt Q9Y4W6) | -0.391
42 | ALDH18A1_P54886_674_SLRTEYGDLELCIEVVDNVQDAIDHIHK (UniProt P54886) | -0.188
43 | AIDA_Q96BJ3_69_IATCLELR (UniProt Q96BJ3) | -0.606
44 | ANKFY1_Q9P2R3_389_TPLHVSIMAGNEYVFSQLLQCK (UniProt Q9P2R3) | 0.15
45 | ALAD_P13716_75_CVLIFGVPSR (UniProt P13716) | 0.185
46 | ATP13A1_Q9HD20_410_ATTGLKPVDSGCVAYVLR (UniProt Q9HD20) | 0.0894
47 | ALDOA_P04075_339_RALANSLACQGK (UniProt P04075) | -0.104

Row | Target | probe-labelled cysteine peptide fold change
48 | ATIC_P31939_575_VVIEACDELGIILAHTNLR (UniProt P31939) | 0.126
49 | ALKBH3_Q96Q83_201_CPIIASLSFGATR (UniProt Q96Q83) | -0.104
50 | AKR1B1_P15121_299+304_VCALLSCTSHK (UniProt P15121) | -2.06
51 | ALCAM_Q13740_270_CLGNGNPPPEEFLFYLPGQPEGIR (UniProt Q13740) | 0.0758
52 | ARRB2_P32121_126_KLGQHAHPFFFTIPQNLPCSVTLQPGPEDTGK (UniProt P32121) | -0.146
53 | AKR1B1_P15121_299_VCALLSCTSHK (UniProt P15121) | -2.38
54 | ACSL3_O95573_85_SVNSLDGLASVLYPGCDTLDK (UniProt O95573) | 0.289
55 | ANLN_Q9NQW6_978_CQVNSSVEER (UniProt Q9NQW6) | 0.239
56 | ACOX1_Q15067_392_AFTSWTANTGIEACR (UniProt Q15067) | 0.0993
57 | ACSL4_O60488_420_GYDAPLCNLLLFKK (UniProt O60488) | -1.12
58 | ADAM9_Q13443_539_DCFIEVNSK (UniProt Q13443) | -0.137
59 | ALG13_Q9NP73_86_ADLVISHAGAGSCLETLEK (UniProt Q9NP73) | -0.753
60 | ALDOA_P04075_178_YASICQQNGIVPIVEPEILPDGDHDLKR (UniProt P04075) | -0.12
61 | ATP6V1A_P38606_138_WDFTPCK (UniProt P38606) | -3.27
62 | ADNP2_Q6IQ32_220_CNANASSQDALMYHILTSDIHR (UniProt Q6IQ32) | 0.0124
